Source: PubChem BioAssay
In the library only some 9.2% were active in any assay of this set; here they are far more common.
ELG1 DNA repair: ELG1-dependent DNA repair inhibition. HEK293T ELG1-luciferase reporter, luminescence, 16 h; DNA damage induced by 5-fluorouridine. Potency, µM (highest dose often 46.1 µM), usual class: inhibitors. 330,000 compounds, 2.3% hits. AID 504467; note: nearly all actives have a fitted effect of over 55% in size
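Reporter activity after DNA damage by 5-fluorouridine is monitored. Compound-treated cells incubate 16 hr at 37 °C, then ONE-Glo is added for 30 min before luminescence reading.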
SMN2 splice up: increases expression of the SMN2 splice variant. Potency, µM (doses to about 46.1 µM), hits mostly activators. HEK293 SMN2-luciferase splicing reporter, luminescence, 30-36 h. AID 1458. 210,000 compounds, 2.8% hits; note: nearly all actives have a fitted effect of over 55% in size
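qHTS luciferase splicing reporter: luminescence rises when SMN2 exon 7 is included in transfected HEK293 cells. Compound exposure lasted 30-36 h at 37C, with 4.5 mM final sodium butyrate as control, followed by a ONE-Glo read.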
FLuc counter: firefly luciferase modulation, counter-screen for miR-21 project. AID 588342. Potency, µM (highest dose often 57.5 µM), most hits filed as inhibitors. purified FLuc, Km substrates, luminescence inhibition. 360,000 compounds, 6.9% hits; note: nearly all actives have a fitted effect of over 55% in size
Target sequence (P08659 whole entry, looked up): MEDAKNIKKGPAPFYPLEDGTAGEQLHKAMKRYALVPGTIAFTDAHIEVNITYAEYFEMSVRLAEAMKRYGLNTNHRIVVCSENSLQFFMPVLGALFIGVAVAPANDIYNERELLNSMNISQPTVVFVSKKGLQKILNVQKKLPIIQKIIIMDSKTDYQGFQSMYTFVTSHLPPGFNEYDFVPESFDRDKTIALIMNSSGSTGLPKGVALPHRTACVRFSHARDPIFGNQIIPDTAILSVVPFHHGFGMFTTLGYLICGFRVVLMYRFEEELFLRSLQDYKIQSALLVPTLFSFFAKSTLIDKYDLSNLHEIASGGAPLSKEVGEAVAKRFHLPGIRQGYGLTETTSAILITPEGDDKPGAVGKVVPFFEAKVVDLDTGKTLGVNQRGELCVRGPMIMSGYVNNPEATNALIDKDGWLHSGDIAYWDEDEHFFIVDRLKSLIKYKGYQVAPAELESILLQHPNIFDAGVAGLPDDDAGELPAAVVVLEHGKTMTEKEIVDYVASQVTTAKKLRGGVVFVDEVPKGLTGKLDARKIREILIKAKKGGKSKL
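Purified P. pyralis luciferase, 10 nM final, with Km-level 10 uM D-luciferin and 10 uM ATP in 50 mM Tris acetate pH 7.5, 10 mM Mg acetate, 0.01% Tween-20, 0.05% BSA; 6-point qHTS titration about 60 µM downward; luminescence read.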
NPC1 promoter act: NPC1 promoter activation. Potency, µM (titrated, usually from 9.22 µM), usual class: activators. Huh7 NPC1 promoter luciferase reporter, 24 h. AID 485313. 320,000 compounds, 2.4% hits; note: nearly all actives have a fitted effect of over 60% in size
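Luminescence from an NPC1 promoter-driven luciferase reporter in stably transfected Huh7 cells was measured after 24 h compound treatment at 37 °C, followed by 10 min ambient incubation with luciferase detection reagent.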
ELG1 genotoxic: induces genotoxicity in HEK293T cells with luciferase-tagged ELG1; Potency, µM (titrated, usually from 46 µM), most hits filed as activators; 330,000 compounds, 1.3% hits; HEK293T ELG1-luciferase reporter, luminescence, 16 h; note: nearly all actives have a fitted effect of over 60% in size
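Genotoxicity was scored as increased ELG1-luciferase reporter signal, measured by ONE-Glo luminescence (30 min, room temperature). Compound or vehicle exposure of the HEK293T reporter cells lasted 16 hr at 37°C.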
Rab9 promoter act: Rab9 promoter activation; Huh7 Rab9 promoter-luciferase reporter, luminescence, 24 h; Potency, µM (series often up to 9.22 µM), hits mostly activators; 320,000 compounds, 2.8% hits; note: nearly all actives have a fitted effect of over 60% in size
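Cells were plated at 1500 per well in reduced-serum medium with 10% FBS and left 2 h. Compound in DMSO was then added for 24 h at 37 °C. Reporter signal was read by luminescence after 10 min with luciferase detection reagent.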
Numbers stand for hits; – = inactive; ? = inconclusive; · = no result shown; [ ] = another dose, or the depositor's remark. Calls come from the whole dose curve; as a rule, active = well fitted curve in the direction sought with a large enough effect; inconclusive = small, poorly fitted or top-dose-only effect, or another doubt; inactive = no such curve, though single readings can be large; an effect the other way counts as inactive or inconclusive.

SMILES | ELG1 DNA repair | SMN2 splice up | FLuc counter | NPC1 promoter act | ELG1 genotoxic | Rab9 promoter act
CN(Cc1nc2ccccc2c(=O)[nH]1)C(=O)c1cc2c(s1)CCCCC2 | – | · | · | · | – | ·
CCOc1ccc(-c2cc(C(=O)NCc3ccc(OC)cc3)c3c(-c4ccc(F)cc4)[nH]nc3n2)cc1 | · | · | – | · | · | ·
Cc1ccc(C(=O)Cc2nc3ccccc3[nH]2)cc1 | ? | · | 6µM | 2µM | 3.5µM | 4.5µM
Cc1ccc(C)c(S(=O)(=O)c2cnc(SCC(=O)Nc3ccc(F)cc3F)[nH]c2=O)c1 | · | – | ? | · | · | ·
NC1=NC(=O)/C(=C/c2ccccc2OS(=O)(=O)c2ccc3ccccc3c2)S1 | – | – | – | – | – | –
O=C(OCC(=O)N1CCc2ccccc2C1)c1cccnc1Cl | ? | – | 15µM | – | ? | ?
CCOC(=O)c1sc2ccccc2c1S(=O)(=O)NCc1ccc(F)cc1 | · | · | – | · | · | ·
Cc1ccc(NC(=O)/C(=C\c2ccc([N+](=O)[O-])cc2)NC(=O)c2ccccc2)cc1 | – | – | – | – | – | –
Cc1noc(C)c1S(=O)(=O)N1CCCC(C(=O)Nc2ccc(Cl)cn2)C1 (stereo unspecified) | 16µM | – | – | – | – | –
N/C(=N\c1nc2ccccc2o1)NC(=O)c1ccccc1F | ? | ? | 8.49µM | 1.58µM | ? | 2.51µM
O=C(CNC(=O)c1ccco1)OCC(=O)c1ccc(Br)cc1 | – | · | – | – | – | –
CCCn1c(/N=C/c2ccccc2O)nc2ccccc21 | – | – | – | – | – | –
O=C(NC(=S)Nc1ccccc1OC(F)F)c1ccc2c(c1)OCO2 | ? | · | · | · | – | ·
Cc1ccc(CSc2nc3cccnc3n2Cc2ccc(C(=O)NCc3cccs3)cc2)cc1 | · | · | 0.95µM | · | · | ·
Cc1ccc(C(=O)n2nc(C)c(S(=O)(=O)N3CCOCC3)c2C)cc1C | · | · | – | · | · | ·
O=C(Nc1ccc2c(c1)CCCN2C(=O)c1ccccc1)c1ccccc1 | ? | · | 13.5µM | – | – | ?
Cc1ccc(CN(CC(=O)NCCc2ccccc2)C(=O)c2csnn2)cc1 | – | · | – | – | – | –
O=C(O)c1cc2c(=O)c3ccccc3oc2nc1C(F)(F)F | – | · | – | – | – | –[1.84 µM]
CCOC(=O)c1ccc(Nc2cnc3ccccc3n2)cc1 | ? | 13µM | 2.4µM | 2.2µM | 9.2µM | 1.8µM
Cc1ccc(NC(=O)CN(C)C(=O)COC(=O)CNS(=O)(=O)c2ccc(F)c(F)c2F)cc1 | ? | · | – | – | – | –
Cc1cc(C)cc(C(=O)OCC(=O)N2CCCC2)c1 | ? | · | – | – | – | –
CCn1c(CSCc2ccc(F)cc2)nnc1SCC(=O)N1CCN(c2ccccc2)CC1 | 13µM | – | – | – | – | –
O=C(N1CCOCC1)N1CCN(c2nc(-c3ccccc3)cs2)CC1 | – | – | 21µM | – | – | ?
O=C(Nc1cccc(C(=O)N2CCN(Cc3ccccc3)CC2)c1)c1ccccc1 | 20.6µM | – | – | – | – | –
O=C(O)C(=Cc1ccc(-c2ccccc2)cc1)C(=O)O | · | –[9.22 µM] | · | · | · | ·
SMILES | ELG1 DNA repair | SMN2 splice up | FLuc counter | NPC1 promoter act | ELG1 genotoxic | Rab9 promoter act
Cc1cccn2c(=O)c3cc(C#N)c(=O)n(-c4nnc(SCc5ccc(F)cc5)s4)c3nc12 | · | · | – | · | · | ·
Cn1c(CNC(=O)OC(C)(C)C)n[nH]c1=S | – | · | – | – | – | –
CCOc1ccc(Nc2nc3ccccc3n3nnnc23)cc1 | ? | – | ? | – | ? | 4.5µM
COc1ccc(N=Cc2c(O)ccc3ccccc23)cc1 | – | · | 13µM | – | – | –
COc1cccc(N2CCN(C(=O)c3cccc(NC(=O)c4nsc5ccccc45)c3)CC2)c1 | · | · | 1.9µM | · | · | ·
c1ccc(OCCSc2nnnn2C2CCCCC2)cc1 | ? | 11µM | 2.1µM | 0.56µM | ? | 1µM
O=C(N/N=C/C=C/c1ccccc1[N+](=O)[O-])c1cccnc1 | – | · | – | – | – | –
CCOc1ccc(NC(=O)Cn2ccn(-c3ccc(F)c(F)c3)c(=O)c2=O)cc1 | · | · | – | · | · | ·
Cc1ccc(-c2onc3ccc(C4OCCO4)cc23)cc1 | ? | – | 7.57µM | – | – | ?
CCOc1ccccc1CN1CCNC(=O)C1CC(=O)NCc1cc(C)n(C)n1 (stereo unspecified) | – | · | – | – | – | –
CCOc1ccc(C(C)=O)cc1COc1ccc(-c2nnco2)cc1 | 7.3µM | · | – | – | – | –
COC(=O)c1sccc1-c1ccc(/C=N/OC(=O)c2cccs2)o1 | – | · | 5.4µM | – | – | –
